From PubChem BioAssay (Tox21)
Results filed as inconclusive are left out. Activity calls are given as the source filed them. Unless noted, the call rests on the fitted dose curve; in most records, active means well fitted curve in the direction sought with a large enough effect in the repeat runs; inconclusive means weak or mixed curves; inactive means no such curve, though single readings can be large; an effect the other way counts as inactive or inconclusive.

Legend:
[1] = qHTS assay for small molecule agonists of the p53 signaling pathway (AID 651631; calls by dose curve; further: nearly all actives have a fitted effect of over 15% in size; further: potency means the concentration at half of the fitted maximal effect)
How it was run: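 Stably transfected HCT-116 cells (beta-lactamase behind p53 response elements) get compounds after a 5 h settling period; 16 h later at 37 °C, FRET substrate is loaded and fluorescence read after 2 h.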

[2] = qHTS assay for small molecule agonists of the p53 signaling pathway - cell viability (AID 651633; calls by dose curve; further: nearly all actives have a fitted effect of over 30% in size; further: potency means the concentration at half of the fitted maximal effect;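 on activity change, negative = cytotoxicity: p53RE-bla HCT reporter cells with a stable beta-lactamase p53 reporter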)
How it was run: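 p53RE-bla cells were treated with compound for 16 hours at 37 C. Cytotoxicity was then measured as CellTiter-Glo luminescence after 30 min at room temperature.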

[3] = qHTS assay for small molecules that induce genotoxicity in human embryonic kidney cells expressing luciferase-tagged ATAD5 - cell viability (AID 651634; calls by dose curve; further: nearly all actives have a fitted effect of over 25% in size; further: potency means the concentration at half of the fitted maximal effect)
How it was run: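 After 15.5 hr incubation with compound at 37C, 5% CO2, HEK293T ATAD5-luciferase cells received CellTiter-Fluor reagent; fluorescence intensity was quantified following 30 min at 37C.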

[4] = qHTS assay for small molecule disruptors of the mitochondrial membrane potential - cell viability (AID 720634; calls by dose curve;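 further: human HepG2 liver cancer cells; nearly all actives have a fitted effect of over 20% in size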)
How it was run: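 ATP-based luminescent viability readout (CellTiter-Glo, 30 min, room temperature) in HepG2 cells multiplexed with the m-MPI membrane potential dye; compound exposure lasted 1 hr at 37 C.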

[5] = qHTS assay to test for compound auto fluorescence at 535 nm (green) in HepG2 cells (AID 720675)
[6] = qHTS assay to test for compound auto fluorescence at 460 nm (blue) in HEK293 cells (AID 720678)
How it was run: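 Cells were seeded and left to adhere for 4-5 hr at 37C. Compounds were then pin-transferred. After an overnight incubation at 37C under 5% CO2, intrinsic fluorescence at 405/460 nm was measured and referenced to triamterene.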

[7] = qHTS assay to test for compound auto fluorescence at 590 nm (red) in HEK293 cells (AID 720679)
How it was run: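 Each well held 2,000 HEK293 cells in medium containing 10% dialyzed FBS. Following 4-5 hr attachment at 37C, 23 nL test compound or DMSO was added; plates sat overnight, and red fluorescence (540/590nm) was recorded.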

[8] = qHTS assay to test for compound auto fluorescence at 535 nm (green) in HEK293 cells (AID 720680)
[9] = qHTS assay to test for compound auto fluorescence at 460 nm (blue) in HEK293 cell free culture (AID 720681)
How it was run: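 Compounds were added to cell-free DMEM with 10% FBS and fluorescence read directly. The blue channel used 405 nm excitation and 460 nm emission, with triamterene as the reference fluorophore.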

[10] = qHTS assay to test for compound auto fluorescence at 535 nm (green) in HEK293 cell free culture (AID 720682)
How it was run: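 Using fluorescein as calibrant, autofluorescence was quantified at 485/535 nm in cell-free DMEM containing 10% FBS after pintool addition of compound or vehicle.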

[11] = qHTS assay to test for compound auto fluorescence at 590 nm (red) in HEK293 cell free culture (AID 720683)
How it was run: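 Cell-free wells of DMEM with 10% FBS received compound, and intrinsic fluorescence was read at excitation/emission 540/590 nm. Values expressed as equivalence to Rose Bengal sodium.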

[12] = qHTS assay to test for compound auto fluorescence at 590 nm (red) in HepG2 cell free culture (AID 720684)
How it was run: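 Auto fluorescence equivalency versus Rose Bengal sodium, red channel Ex/Em 540/590 nm; compounds in cell-free MEM/10% FBS; DMSO vehicle control.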

[13] = qHTS assay to test for compound auto fluorescence at 460 nm (blue) in HepG2 cell free culture (AID 720685)
How it was run: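 Cell-free plates of MEM plus 10% FBS received 23 nL compound or DMSO vehicle; blue-channel (405/460 nm) intensity scored against triamterene as reference fluorophore.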

[14] = qHTS assay to test for compound auto fluorescence at 535 nm (green) in HepG2 cell free culture (AID 720686)
[15] = qHTS assay to test for compound auto fluorescence at 460 nm (blue) in HepG2 cells (AID 720687)
How it was run: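 HepG2 cells in MEM with 10% FBS, attached overnight at 37 C, were exposed to compound or DMSO for 1 hr at 37 C, 5% CO2. Blue fluorescence was read at 405/460 nm, with triamterene as reference fluorophore.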

[16] = qHTS assay for small molecules that induce genotoxicity in human embryonic kidney cells expressing luciferase-tagged ATAD5 (AID 651632); further: nearly all actives have a fitted effect of over 15% in size
How it was run: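 Quantitative HTS in HEK293T expressing luciferase-tagged ATAD5, whose levels rise upon DNA damage. Exposure ran 16 hr at 37C and 5% CO2, with luminescence read 30 min after Amplite addition at room temperature.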

[17] = qHTS assay to test for compound auto fluorescence at 590 nm (red) in HepG2 cells (AID 720674)
How it was run: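 Seeding: 2,000 HepG2 cells/well, MEM/10% FBS, overnight 37 C. Dosing: compound vs DMSO. Incubation: 1 hr, 37 C, 5% CO2. Read: fluorescence 540 ex/590 em, Rose Bengal sodium as red reference.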

[18] = molecular target: Glucocorticoid receptor (Homo sapiens) (UniProt P04150); assay: qHTS assay to identify small molecule agonists of the glucocorticoid receptor (GR) signaling pathway (AID 720691; active means well fitted activation curve with a large enough effect in the signal ratio in the repeat runs, not every such curve was filed as active; the % refers to the signal ratio; further: potency means the concentration at half of the fitted maximal effect); conditions: GR-bla HeLa, beta-lactamase reporter ratio, 18 h; activation: at 62.4 µM (top of the series) unless noted
How it was run: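 Cells: GR-bla HeLa, endogenous GR with stably integrated GRE-beta-lactamase reporter. Treatment 18 h, 37 C, compounds delivered in DMSO. Detection via LiveBLAzer B/G FRET substrate, 2 h RT, fluorescence intensity.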

[19] = molecular target: Glucocorticoid receptor (Homo sapiens) (UniProt P04150); assay: qHTS assay to identify small molecule antagonists of the glucocorticoid receptor (GR) signaling pathway (AID 720692; active means well fitted inhibition curve with a large enough effect in the signal ratio in the repeat runs, not every such curve was filed as active; the % refers to the signal ratio)
How it was run: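 Quantitative HTS in antagonist format: HeLa cells expressing endogenous GR and a stably integrated GRE-bla reporter, stimulated with 5 nM dexamethasone (final) alongside test compounds for 18 h.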

[20] = qHTS assay for small molecule disruptors of the mitochondrial membrane potential (AID 720635); further: potency means the concentration at half of the fitted maximal effect
How it was run: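 HepG2 cells exposed to compound 1 hr at 37C, then Mito-MPS dye 30 min. Ratio read of aggregate (540/590 nm) versus monomer (490/535 nm) fluorescence.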
On the % scale 0 is the no-effect control and ±100 the full control effect.

Glucocorticoid receptor (Homo sapiens), sequence (P04150 whole entry, looked up): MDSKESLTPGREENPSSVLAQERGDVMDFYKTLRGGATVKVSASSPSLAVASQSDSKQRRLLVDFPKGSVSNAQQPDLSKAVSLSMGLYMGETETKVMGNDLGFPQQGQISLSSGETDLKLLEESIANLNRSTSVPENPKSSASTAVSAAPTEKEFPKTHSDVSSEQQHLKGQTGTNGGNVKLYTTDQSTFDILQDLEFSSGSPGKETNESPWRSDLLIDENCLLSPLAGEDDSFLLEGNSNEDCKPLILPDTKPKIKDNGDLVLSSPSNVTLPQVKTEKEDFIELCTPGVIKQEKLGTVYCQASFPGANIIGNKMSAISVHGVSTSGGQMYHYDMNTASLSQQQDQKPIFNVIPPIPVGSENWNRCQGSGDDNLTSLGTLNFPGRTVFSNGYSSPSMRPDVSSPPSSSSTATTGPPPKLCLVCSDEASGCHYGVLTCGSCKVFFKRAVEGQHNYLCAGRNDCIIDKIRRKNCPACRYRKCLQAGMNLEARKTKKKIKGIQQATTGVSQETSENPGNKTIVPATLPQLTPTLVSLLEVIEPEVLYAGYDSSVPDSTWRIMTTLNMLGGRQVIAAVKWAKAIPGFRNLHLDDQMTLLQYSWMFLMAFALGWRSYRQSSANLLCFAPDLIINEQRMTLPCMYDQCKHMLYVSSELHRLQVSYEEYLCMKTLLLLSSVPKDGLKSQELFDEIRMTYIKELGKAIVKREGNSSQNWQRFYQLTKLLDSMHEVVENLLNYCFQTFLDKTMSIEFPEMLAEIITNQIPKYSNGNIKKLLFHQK

CC(=O)[O][Al]
inactive: Potency [1] | Potency [2] | Potency [3] | Potency [4] | Potency [5] | outcome [6] | Potency [7] | outcome [8] | outcome [9] | outcome [10] | Potency [11] | Potency [12] | outcome [13] | Potency [14] | outcome [15]

O=C(O)c1ccccc1Cl
inactive: Potency [1] | Potency [2] | Potency [3] | Potency [4] | Potency [5] | outcome [6] | Potency [7] | outcome [8] | outcome [9] | outcome [10] | Potency [11] | Potency [12] | outcome [13] | Potency [14]

OCc1cc(C(O)CNCCCCCCOCCCCc2ccccc2)ccc1O (configuration not stated)
inactive: Potency [1] | Potency [16] | Potency [3] | Potency [4] | Potency [17] | Potency [5] | outcome [6] | outcome [8] | outcome [9] | outcome [10] | Potency [11] | Potency [12] | outcome [13] | Potency [14] | outcome [15] | Potency [18] | Potency [19]

CC/C=C\CCOC(=O)CC
inactive: Potency [1] | Potency [2] | Potency [3] | Potency [4] | Potency [17] | Potency [5] | outcome [6] | Potency [7] | outcome [8] | outcome [9] | outcome [10] | Potency [11] | Potency [12] | outcome [13] | Potency [14] | outcome [15]

CC[N+]1(CC)CCC(=C(c2ccccc2)c2ccccc2)C1C (configuration not stated)
inactive: Potency [1] | Potency [16] | Potency [3] | Potency [4] | Potency [20] | Potency [17] | Potency [5] | outcome [6] | outcome [8] | outcome [9] | outcome [10] | Potency [11] | Potency [12] | outcome [13] | Potency [14] | outcome [15] | Potency [18]

CC(=O)NO
inactive: Potency [1] | Potency [16] | Potency [2] | Potency [3] | Potency [4] | Potency [5] | outcome [6] | Potency [7] | outcome [8] | outcome [9] | Potency [12] | outcome [13] | Potency [14] | outcome [15] | Potency [18]

Cc1oc2c(NC(=O)c3c(Cl)cccc3Cl)cccc2c1C(C)(C)O
inactive: Potency [1] | Potency [16] | Potency [2] | Potency [17] | Potency [5] | outcome [6] | outcome [8] | outcome [9] | outcome [10] | Potency [11] | Potency [12] | outcome [13] | Potency [14] | outcome [15]

O=C(c1ccc(F)cc1)C1CCN(CCn2c(=S)[nH]c3ccccc3c2=O)CC1
inactive: Potency [1] | Potency [2] | Potency [3] | Potency [4] | Potency [17] | Potency [5] | outcome [6] | Potency [7] | outcome [8] | outcome [9] | outcome [10] | Potency [11] | Potency [12] | outcome [13] | Potency [14] | outcome [15] | Potency [18] | Potency [19]

Cc1ccc(N=Nc2c(O)c(C(=O)O)cc3ccccc23)c(S(=O)(=O)O)c1
inactive: Potency [16] | Potency [2] | Potency [4] | Potency [17] | Potency [5] | outcome [6] | Potency [7] | outcome [8] | outcome [9] | outcome [10] | Potency [11] | Potency [12] | outcome [13] | Potency [14] | outcome [15]
active: Potency [3] 11.8 µM

C[C@@H]1C[C@H]2O[C@@]3(O[C@@H]2C(C)(C)O)[C@H](O)[C@@]2(C)[C@@H]4CC[C@H]5C(C)(C)[C@@H](O[C@@H]6OC[C@@H](O)[C@H](O)[C@H]6O)CC[C@@]56C[C@@]46CC[C@]2(C)[C@@H]13
inactive: Potency [16] | Potency [2] | Potency [3] | Potency [4] | Potency [17] | Potency [5] | outcome [6] | outcome [8] | outcome [9] | outcome [10] | Potency [11] | Potency [12] | outcome [13] | Potency [14] | outcome [15]
active: Potency [20] 5.38 µM

CCC(C)O (configuration not stated)
inactive: Potency [1] | Potency [3] | Potency [4] | Potency [17] | Potency [5] | Potency [7] | outcome [8] | outcome [9] | outcome [10] | Potency [11] | Potency [12] | outcome [13] | Potency [14] | Potency [18] | Potency [19]

CC(C)(C)OCC1CO1 (configuration not stated)
inactive: Potency [16] | Potency [2] | Potency [3] | Potency [4] | Potency [20] | Potency [17] | Potency [5] | outcome [6] | outcome [8] | outcome [9] | outcome [10] | Potency [11] | Potency [12] | outcome [13] | Potency [14] | outcome [15]

COc1ccc(-c2nc3ccc(C4=NNC(=O)CC4C)cc3[nH]2)cc1 (configuration not stated)
inactive: Potency [2] | Potency [4] | Potency [17] | Potency [5] | outcome [6] | outcome [8] | outcome [9] | outcome [10] | Potency [11] | Potency [12] | outcome [13] | Potency [14] | outcome [15] | Potency [18]
active: Potency [1] 11.9 µM

CC(C)=CCC/C(C)=C/CC/C(C)=C/CO
inactive: Potency [16] | Potency [3] | Potency [4] | Potency [17] | Potency [5] | outcome [6] | Potency [7] | outcome [8] | outcome [9] | outcome [10] | Potency [11] | Potency [12] | outcome [13] | Potency [14] | outcome [15]
active: Potency [2] 68.6 µM

Brc1c2ccccc2c(Br)c2ccccc12
inactive: activation [16] 1.86% [at 8.08 µM] | activity change, negative = cytotoxicity [2] 12.3% [at 8.08 µM] | activity, negative = cytotoxicity [3] 21.9% [at 8.08 µM] | activity change, negative = cytotoxicity [4] -7.1% [at 8.08 µM] | fluorescence, relative to Rose Bengal [17] 0.105% [at 3.72 µM] | fluorescence, % of fluorescein control [5] 0.0196% [at 3.72 µM] | fluorescence, % of triamterene [6] 0.364% [at 3.72 µM] | fluorescence, % of fluorescent control [7] -0.0447% [at 3.72 µM] | fluorescence, % of fluorescein [8] 0.0022% [at 3.72 µM] | fluorescence, % of fluorescent control [9] 0.357% [at 3.72 µM] | activity change [10] -0.0415% [at 3.72 µM] | fluorescence, % of fluorescent control [11] 0.0422% [at 3.72 µM] | fluorescence, % of Rose Bengal [12] 0.241% [at 3.72 µM] | fluorescence, % of fluorescent control [13] 0.581% [at 3.72 µM] | fluorescence, % of fluorescein control [14] 0.0474% [at 3.72 µM] | fluorescence, % of fluorescent control [15] 1.18% [at 3.72 µM]
active: Potency [18] 0.882 µM
